The whole screen tested about 16,000 compounds, of which about 5,700 (36%) were called active. Another 24% or so got no clear call; they are omitted. The list shows a part of the results. Values without a mark were called inactive. Calls come from the whole dose curve; as a rule, active = well fitted curve in the direction sought with a large enough effect; inconclusive = small, poorly fitted or top-dose-only effect, or effect the other way; inactive = no such curve, though single readings can be large or run the other way.
The compounds below were run against Cytochrome P450 1A2 (Homo sapiens) (UniProt P05177) (assay: Cytochrome panel assay with activity outcomes). Conditions: recombinant CYP, pro-luciferin dealkylation, luminescence, p450-cyp1a2; series mostly up to 57.1 µM.
% is set by controls: 0 for no effect and ±100 for the full control effect.

Cytochrome P450 1A2 (Homo sapiens), sequence (P05177 whole entry, looked up): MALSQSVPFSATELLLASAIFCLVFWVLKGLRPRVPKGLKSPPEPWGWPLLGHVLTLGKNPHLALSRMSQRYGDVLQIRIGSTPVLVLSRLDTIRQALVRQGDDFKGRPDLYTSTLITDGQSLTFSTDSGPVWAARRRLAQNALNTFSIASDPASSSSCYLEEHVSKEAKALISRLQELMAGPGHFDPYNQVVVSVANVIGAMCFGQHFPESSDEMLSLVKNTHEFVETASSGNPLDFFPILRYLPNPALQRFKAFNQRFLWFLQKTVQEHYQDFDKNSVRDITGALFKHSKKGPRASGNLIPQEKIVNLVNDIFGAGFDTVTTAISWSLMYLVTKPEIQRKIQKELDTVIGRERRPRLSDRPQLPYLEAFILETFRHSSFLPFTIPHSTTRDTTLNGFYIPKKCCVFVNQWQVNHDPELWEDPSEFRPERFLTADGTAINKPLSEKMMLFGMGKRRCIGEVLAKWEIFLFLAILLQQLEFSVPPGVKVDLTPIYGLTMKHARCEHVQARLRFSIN

**Q.** For C=CCN1CC[C@]23c4c5ccc(O)c4O[C@@H]2/C(=N/NC(=O)c2ccccc2)CC[C@@]3(O)[C@H]1C5, which AC50 is on record?
**A.** Its AC50 is “inactive”.

**Q.** How did the AC50 turn out when COc1ccc2c3c1O[C@@H]1C(=O)CC[C@@]4(O)[C@@H](C2)N(CC2CC2)CC[C@]314 was run?
**A.** The AC50 was “inactive”.

**Q.** With Cn1ccnc1 as the compound, how does the AC50 read?
**A.** Its AC50 is “inactive”.

**Q.** For CN(C)C=C1C(=O)N(C2CCCCC2)C(=O)N(C2CCCCC2)C1=O, which AC50 is on record?
**A.** Its AC50 is “inactive”.

**Q.** COc1ccc2[nH]cc(CCN)c2c1 was tested. Which AC50 did it give?
**A.** Its AC50 is 1.58 µM (active).

**Q.** COc1cc(N)c(Cl)cc1C(=O)N[C@@H]1CN2CCC1CC2 was tested. Which AC50 did it give?
**A.** Its AC50 is “inactive”.

**Q.** COc1cc2cc(c1Cl)N(C)C(=O)C[C@H](OC(=O)C(C)C)[C@]1(C)O[C@@H]1[C@@H](C)[C@H]1C[C@](O)(NC(=O)O1)[C@@H](OC)/C=C\C=C(\C)C2 was tested. Which activity, negative = inhibition did it give?
**A.** Its activity, negative = inhibition is -7.72% [at 11.4 µM].

**Q.** COc1cc([C@@H](O)CN)ccc1O was tested. Which AC50 did it give?
**A.** The AC50 was “inactive”.

**Q.** Which AC50 does the source give for CCn1cnc2c(Nc3cccc(Cl)c3)nc(N[C@@H]3CCCC[C@H]3N)nc21 here?
**A.** Its AC50 is 15.8 µM (active).

**Q.** CC(C)COC(=O)OCN1C(=O)CN(CCN2CC(=O)N(COC(=O)OCC(C)C)C(=O)C2)CC1=O was tested. Which AC50 did it give?
**A.** The AC50 was “inactive”.

**Q.** How did the AC50 turn out when NC(=NCCc1ccc(I)cc1)SCCCc1cnc[nH]1 was run?
**A.** Its AC50 is 15.8 µM (active).

**Q.** How did the AC50 turn out when CCCCCCCCCOc1ccc2[nH]cc(CCN)c2c1 was run?
**A.** Its AC50 is 0.0398 µM (active).

**Q.** Which AC50 does the source give for O=C(c1ccncc1)N1CCC2(CC1)CN(Cc1ccccc1)C2 here?
**A.** The AC50 was “inactive”.

**Q.** With COCOc1ccc(Br)cc1C(=O)/C=C\c1ccc2c(c1)OCO2 as the compound, how does the activity, negative = inhibition read?
**A.** The activity, negative = inhibition was -3.01% [at 11.4 µM].

**Q.** With CCCc1cc2c(n1CCO)C(C)C1CN(C(=O)c3ccccc3)C(C)(C(=O)OC)C21 (stereo not drawn) as the compound, how does the AC50 read?
**A.** Its AC50 is “inactive”.

**Q.** Which AC50 does the source give for COc1cc([C@H]2c3cc4c(cc3[C@@H](O)[C@@H]3COC(=O)[C@H]23)OCO4)cc(OC)c1OC here?
**A.** Its AC50 is “inactive”.

**Q.** With CCC(=O)O[C@@](Cc1ccccc1)(c1ccccc1)[C@@H](C)CN(C)C as the compound, how does the AC50 read?
**A.** Its AC50 is “inactive”.

**Q.** For CCNC(=O)[C@@H]1O[C@@H](n2cnc3c(N)ncnc32)[C@@H](O)[C@H]1O, which AC50 is on record?
**A.** The AC50 was “inactive”.

**Q.** With COc1ccc(OC)c([C@H](O)[C@H](C)N)c1 as the compound, how does the AC50 read?
**A.** Its AC50 is “inactive”.

**Q.** Which AC50 does the source give for CNC(=S)NC1CC2CCCC(C1)N2CC(C)C (stereo not drawn) here?
**A.** The AC50 was “inactive”.

**Q.** C[N+]12CCC(CC1)[C@@H](OC(=O)C(O)(c1ccccc1)c1ccccc1)C2 was tested. Which AC50 did it give?
**A.** Its AC50 is “inactive”.

**Q.** With c1ccc(N2CC[C@@]3(CCCNC3)C2)nc1 as the compound, how does the AC50 read?
**A.** Its AC50 is “inactive”.

**Q.** Which AC50 does the source give for O=C1OC(=O)[C@@H]2[C@@H]1[C@@H]1CC[C@H]2O1 here?
**A.** Its AC50 is “inactive”.

**Q.** C[C@]12CC[C@H]3c4ccc(O)cc4CC[C@@H]3[C@H]1CC[C@@H]2OP(=O)(O)O was tested. Which activity, negative = inhibition did it give?
**A.** The activity, negative = inhibition was -11.2% [at 2.29 µM].

**Q.** With N#CC(=C(/N)Sc1ccccc1N)/C(C#N)=C(/N)Sc1ccccc1N as the compound, how does the AC50 read?
**A.** Its AC50 is 31.6 µM (active).

**Q.** For COc1cc2c(c(OC)c1OC)-c1ccc(O)c(=O)cc1[C@H](N)CC2, which AC50 is on record?
**A.** Its AC50 is “inactive”.

**Q.** For NCC[C@H](O)C(=O)N[C@H]1C[C@@H](N)[C@@H](O[C@H]2O[C@@H](CN)[C@@H](O)[C@@H](O)[C@@H]2N)[C@@H](O[C@H]2O[C@@H](CO)[C@@H](O)[C@@H]2O)[C@@H]1O, which AC50 is on record?
**A.** Its AC50 is “inactive”.

**Q.** Which AC50 does the source give for NC(N)=NS(=O)(=O)c1ccc(N)cc1 here?
**A.** The AC50 was “inactive”.
